Data from paper PMC7862700, “An all-to-all approach to the identification of sequence-specific readers for epigenetic DNA modifications on cytosine”.

How the values were obtained:
Assay in all cases: DAPPL (digital affinity profiling via proximity ligation, sequencing); 10 mM Tris-HCl pH 7.5, 50 mM NaCl, 1 mM DTT, 4% glycerol, room temperature, 30 min; GST-TFs on glutathione beads, 16-mer random dsDNA library, 0.1% formaldehyde crosslink after washing; high values mean tight binding
FLI1 = target: T1, FLI1 (Homo sapiens, UniProt Q01543 1-452); conditions: protein: recombinant; tags: N-terminal GST; dsDNA, one strand shown
T1 sequence: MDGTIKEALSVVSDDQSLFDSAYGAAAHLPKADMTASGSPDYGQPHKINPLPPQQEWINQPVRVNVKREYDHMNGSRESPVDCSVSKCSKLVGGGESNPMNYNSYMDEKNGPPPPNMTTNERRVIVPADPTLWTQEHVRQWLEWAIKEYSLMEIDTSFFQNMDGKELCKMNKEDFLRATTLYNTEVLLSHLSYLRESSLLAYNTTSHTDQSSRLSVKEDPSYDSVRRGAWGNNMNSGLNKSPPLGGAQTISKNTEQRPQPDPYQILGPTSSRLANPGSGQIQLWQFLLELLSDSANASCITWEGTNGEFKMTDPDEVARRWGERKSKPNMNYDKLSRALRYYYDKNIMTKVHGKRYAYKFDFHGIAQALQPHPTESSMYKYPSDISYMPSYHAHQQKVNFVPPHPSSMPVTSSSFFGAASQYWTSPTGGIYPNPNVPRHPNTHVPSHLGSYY
Outline: (§1)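 Human transcription factors fused to GST were expressed in yeast, captured on glutathione beads, given DNA barcodes and pooled with a GST-only negative control. Pools were incubated with 200 nmole of a 16-mer random double-stranded DNA library in Tris/NaCl/DTT/glycerol buffer at room temperature for 30 min. They were then washed, crosslinked with 0.1% formaldehyde, proximity-ligated (BsaI/T4 ligase, 1 h, 37 °C), PCR-amplified and sequenced on an Illumina NextSeq500. Binding signal is each 6-mer's read frequency for a factor divided by its frequency for the GST control.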

ELK1 = target: T2, ELK1 (Homo sapiens, UniProt P19419 1-428); conditions: protein: recombinant; tags: N-terminal GST; dsDNA, one strand shown
T2 sequence: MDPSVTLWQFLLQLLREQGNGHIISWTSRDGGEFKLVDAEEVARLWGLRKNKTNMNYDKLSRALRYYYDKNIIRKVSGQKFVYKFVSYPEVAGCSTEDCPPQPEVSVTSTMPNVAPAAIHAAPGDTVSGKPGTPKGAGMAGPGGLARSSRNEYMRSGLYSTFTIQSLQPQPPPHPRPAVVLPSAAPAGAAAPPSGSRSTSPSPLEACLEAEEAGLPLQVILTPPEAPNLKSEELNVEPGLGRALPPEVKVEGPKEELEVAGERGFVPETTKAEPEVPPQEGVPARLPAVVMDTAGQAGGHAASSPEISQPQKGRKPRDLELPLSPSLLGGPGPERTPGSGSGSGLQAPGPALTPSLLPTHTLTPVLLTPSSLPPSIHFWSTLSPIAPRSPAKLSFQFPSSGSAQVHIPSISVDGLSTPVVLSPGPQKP
Outline: as §1

GABPA = target: T3, GABPA (Homo sapiens, UniProt Q06546 1-454); conditions: protein: recombinant; tags: N-terminal GST; dsDNA, one strand shown
T3 sequence: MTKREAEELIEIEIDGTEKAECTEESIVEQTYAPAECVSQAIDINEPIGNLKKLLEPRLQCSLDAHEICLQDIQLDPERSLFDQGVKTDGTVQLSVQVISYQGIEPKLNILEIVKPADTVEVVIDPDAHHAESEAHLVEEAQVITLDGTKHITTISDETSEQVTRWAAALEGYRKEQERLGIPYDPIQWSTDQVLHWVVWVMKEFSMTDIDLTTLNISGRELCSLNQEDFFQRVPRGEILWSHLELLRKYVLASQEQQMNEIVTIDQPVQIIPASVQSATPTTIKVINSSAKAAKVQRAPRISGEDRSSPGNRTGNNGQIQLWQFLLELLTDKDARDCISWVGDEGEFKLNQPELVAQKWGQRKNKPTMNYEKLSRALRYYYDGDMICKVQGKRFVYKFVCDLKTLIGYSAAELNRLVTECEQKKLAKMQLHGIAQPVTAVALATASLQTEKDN
Outline: as §1

ERG = target: T4, ERG (Homo sapiens, UniProt P11308 1-479); conditions: protein: recombinant; tags: N-terminal GST; dsDNA, one strand shown
T4 sequence: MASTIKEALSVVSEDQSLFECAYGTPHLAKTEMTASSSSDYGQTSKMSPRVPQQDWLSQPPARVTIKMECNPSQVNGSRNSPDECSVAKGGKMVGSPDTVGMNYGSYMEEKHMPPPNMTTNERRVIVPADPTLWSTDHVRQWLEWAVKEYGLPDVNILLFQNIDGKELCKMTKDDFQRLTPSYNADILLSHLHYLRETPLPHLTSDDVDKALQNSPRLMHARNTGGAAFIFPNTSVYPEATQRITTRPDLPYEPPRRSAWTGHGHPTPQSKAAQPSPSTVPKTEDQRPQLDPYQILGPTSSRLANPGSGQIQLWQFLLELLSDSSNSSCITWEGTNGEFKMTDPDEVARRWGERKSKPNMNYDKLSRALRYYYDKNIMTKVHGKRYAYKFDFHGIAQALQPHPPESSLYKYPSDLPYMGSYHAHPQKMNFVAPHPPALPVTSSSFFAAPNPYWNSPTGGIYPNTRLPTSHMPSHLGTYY
Outline: as §1

ELF1 = ELF1 (Homo sapiens, UniProt P32519 1-619); conditions: protein: recombinant; tags: N-terminal GST; dsDNA, one strand shown
Sequence of ELF1 (P32519 whole entry): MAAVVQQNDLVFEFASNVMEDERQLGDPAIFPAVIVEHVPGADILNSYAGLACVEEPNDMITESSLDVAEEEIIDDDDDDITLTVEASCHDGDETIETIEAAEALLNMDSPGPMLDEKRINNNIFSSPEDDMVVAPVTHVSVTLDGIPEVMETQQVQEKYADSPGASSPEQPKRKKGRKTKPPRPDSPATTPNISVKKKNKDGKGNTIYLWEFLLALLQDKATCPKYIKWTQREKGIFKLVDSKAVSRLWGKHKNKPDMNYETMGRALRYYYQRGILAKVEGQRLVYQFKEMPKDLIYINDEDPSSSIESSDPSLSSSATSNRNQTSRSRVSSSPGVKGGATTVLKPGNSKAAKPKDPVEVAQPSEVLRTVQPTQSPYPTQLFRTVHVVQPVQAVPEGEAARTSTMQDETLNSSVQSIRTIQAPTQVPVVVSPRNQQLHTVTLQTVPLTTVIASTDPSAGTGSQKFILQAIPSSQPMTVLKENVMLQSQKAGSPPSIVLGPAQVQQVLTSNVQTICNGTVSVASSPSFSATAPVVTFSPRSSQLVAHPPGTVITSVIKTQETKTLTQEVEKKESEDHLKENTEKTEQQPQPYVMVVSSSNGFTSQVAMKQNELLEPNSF
Outline: as §1

EHF = target: T5, EHF (Homo sapiens, UniProt Q9NZC4 1-300); conditions: protein: recombinant; tags: N-terminal GST; dsDNA, one strand shown
T5 sequence: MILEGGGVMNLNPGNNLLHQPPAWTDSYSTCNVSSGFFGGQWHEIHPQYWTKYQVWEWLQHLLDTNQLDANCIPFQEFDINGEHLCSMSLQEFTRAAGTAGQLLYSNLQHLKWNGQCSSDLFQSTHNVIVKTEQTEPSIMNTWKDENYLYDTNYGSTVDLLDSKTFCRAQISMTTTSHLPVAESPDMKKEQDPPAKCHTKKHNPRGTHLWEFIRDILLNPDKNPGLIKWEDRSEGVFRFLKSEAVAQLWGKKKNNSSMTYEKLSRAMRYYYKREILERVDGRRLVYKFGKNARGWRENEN
Outline: as §1

SPI1 = SPI1 (Homo sapiens, UniProt P17947 1-270); conditions: protein: recombinant; tags: N-terminal GST; dsDNA, one strand shown
Outline: as §1

SPIB = SPIB (Homo sapiens, UniProt Q01892 1-262); conditions: protein: recombinant; tags: N-terminal GST; dsDNA, one strand shown
Sequence of SPIB (Q01892 whole entry): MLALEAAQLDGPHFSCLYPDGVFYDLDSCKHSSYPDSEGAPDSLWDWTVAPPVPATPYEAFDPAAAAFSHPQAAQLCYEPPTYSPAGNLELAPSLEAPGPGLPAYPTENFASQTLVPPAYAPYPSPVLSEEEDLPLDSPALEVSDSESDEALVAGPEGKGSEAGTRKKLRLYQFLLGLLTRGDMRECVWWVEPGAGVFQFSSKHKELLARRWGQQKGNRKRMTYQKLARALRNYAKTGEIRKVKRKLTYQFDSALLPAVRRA
Outline: as §1

ELK3 = target: T6, ELK3 (Homo sapiens, UniProt P41970 1-407); conditions: protein: recombinant; tags: N-terminal GST; dsDNA, one strand shown
T6 sequence: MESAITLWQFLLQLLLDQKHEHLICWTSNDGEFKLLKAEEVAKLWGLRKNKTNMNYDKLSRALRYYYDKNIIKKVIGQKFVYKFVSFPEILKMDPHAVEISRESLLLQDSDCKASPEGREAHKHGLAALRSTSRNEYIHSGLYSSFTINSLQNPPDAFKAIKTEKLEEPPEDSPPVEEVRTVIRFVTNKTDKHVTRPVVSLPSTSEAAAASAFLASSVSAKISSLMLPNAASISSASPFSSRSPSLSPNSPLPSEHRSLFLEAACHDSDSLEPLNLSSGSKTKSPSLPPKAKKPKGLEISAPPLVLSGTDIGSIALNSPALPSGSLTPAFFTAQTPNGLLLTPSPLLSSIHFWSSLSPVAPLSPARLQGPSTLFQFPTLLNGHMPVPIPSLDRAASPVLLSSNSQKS
Outline: as §1

FEV = target: T7, FEV (Homo sapiens, UniProt Q99581 1-238); conditions: protein: recombinant; tags: N-terminal GST; dsDNA, one strand shown
T7 sequence: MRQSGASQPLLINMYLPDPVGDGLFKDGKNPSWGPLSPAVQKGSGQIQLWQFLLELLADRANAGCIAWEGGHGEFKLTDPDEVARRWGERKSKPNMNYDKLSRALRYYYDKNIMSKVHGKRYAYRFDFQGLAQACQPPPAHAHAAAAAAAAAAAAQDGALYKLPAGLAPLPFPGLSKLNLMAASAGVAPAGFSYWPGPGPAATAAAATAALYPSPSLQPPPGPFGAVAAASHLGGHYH
Outline: as §1

ETV5 = ETV5 (Homo sapiens, UniProt P41161 1-510); conditions: protein: recombinant; tags: N-terminal GST; dsDNA, one strand shown
Sequence of ETV5 (P41161 whole entry): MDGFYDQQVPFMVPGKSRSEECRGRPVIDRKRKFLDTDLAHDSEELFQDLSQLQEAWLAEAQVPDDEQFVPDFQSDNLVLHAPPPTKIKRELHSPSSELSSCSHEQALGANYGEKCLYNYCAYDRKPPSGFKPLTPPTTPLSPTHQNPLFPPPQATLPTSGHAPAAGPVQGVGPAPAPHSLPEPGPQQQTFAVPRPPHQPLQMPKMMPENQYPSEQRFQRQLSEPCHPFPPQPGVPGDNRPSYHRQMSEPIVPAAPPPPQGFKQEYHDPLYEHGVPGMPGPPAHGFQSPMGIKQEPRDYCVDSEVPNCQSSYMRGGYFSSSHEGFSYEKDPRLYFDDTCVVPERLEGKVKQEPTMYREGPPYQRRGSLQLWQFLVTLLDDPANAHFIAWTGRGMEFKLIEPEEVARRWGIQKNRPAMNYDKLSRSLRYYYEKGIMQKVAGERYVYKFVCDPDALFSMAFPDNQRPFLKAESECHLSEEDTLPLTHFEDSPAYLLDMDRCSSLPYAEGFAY
Outline: as §1

HSF1 = HSF1 (Homo sapiens, UniProt Q00613 1-529); conditions: protein: recombinant; tags: N-terminal GST; chain copies: 3; dsDNA, one strand shown
Sequence of HSF1 (Q00613 whole entry): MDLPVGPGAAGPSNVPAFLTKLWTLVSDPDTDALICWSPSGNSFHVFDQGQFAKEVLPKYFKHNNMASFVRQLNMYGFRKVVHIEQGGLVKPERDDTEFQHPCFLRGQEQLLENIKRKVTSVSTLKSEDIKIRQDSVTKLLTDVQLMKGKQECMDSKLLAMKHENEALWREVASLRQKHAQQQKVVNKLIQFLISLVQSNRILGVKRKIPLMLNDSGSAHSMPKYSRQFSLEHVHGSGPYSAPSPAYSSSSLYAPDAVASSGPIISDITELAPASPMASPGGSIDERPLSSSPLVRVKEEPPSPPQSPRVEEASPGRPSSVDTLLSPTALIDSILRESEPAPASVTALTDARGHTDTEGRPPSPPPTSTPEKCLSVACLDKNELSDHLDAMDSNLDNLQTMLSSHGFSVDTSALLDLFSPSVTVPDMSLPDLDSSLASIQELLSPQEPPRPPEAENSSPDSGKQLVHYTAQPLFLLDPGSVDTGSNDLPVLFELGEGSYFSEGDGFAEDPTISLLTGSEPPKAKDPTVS
Outline: as §1

SPIC = target: T8, SPIC (Homo sapiens, UniProt Q8N5J4 1-248); conditions: protein: recombinant; tags: N-terminal GST; dsDNA, one strand shown
T8 sequence: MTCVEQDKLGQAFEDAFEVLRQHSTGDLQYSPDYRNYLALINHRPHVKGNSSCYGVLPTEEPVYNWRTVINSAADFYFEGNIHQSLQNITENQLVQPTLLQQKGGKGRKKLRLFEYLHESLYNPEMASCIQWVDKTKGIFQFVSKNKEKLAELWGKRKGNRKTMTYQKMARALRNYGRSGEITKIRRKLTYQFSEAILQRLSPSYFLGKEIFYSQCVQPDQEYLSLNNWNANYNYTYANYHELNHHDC
Outline: as §1

ELF4 = ELF4 (Homo sapiens, UniProt Q99607 1-663); conditions: protein: recombinant; tags: N-terminal GST; dsDNA, one strand shown
Sequence of ELF4 (Q99607 whole entry): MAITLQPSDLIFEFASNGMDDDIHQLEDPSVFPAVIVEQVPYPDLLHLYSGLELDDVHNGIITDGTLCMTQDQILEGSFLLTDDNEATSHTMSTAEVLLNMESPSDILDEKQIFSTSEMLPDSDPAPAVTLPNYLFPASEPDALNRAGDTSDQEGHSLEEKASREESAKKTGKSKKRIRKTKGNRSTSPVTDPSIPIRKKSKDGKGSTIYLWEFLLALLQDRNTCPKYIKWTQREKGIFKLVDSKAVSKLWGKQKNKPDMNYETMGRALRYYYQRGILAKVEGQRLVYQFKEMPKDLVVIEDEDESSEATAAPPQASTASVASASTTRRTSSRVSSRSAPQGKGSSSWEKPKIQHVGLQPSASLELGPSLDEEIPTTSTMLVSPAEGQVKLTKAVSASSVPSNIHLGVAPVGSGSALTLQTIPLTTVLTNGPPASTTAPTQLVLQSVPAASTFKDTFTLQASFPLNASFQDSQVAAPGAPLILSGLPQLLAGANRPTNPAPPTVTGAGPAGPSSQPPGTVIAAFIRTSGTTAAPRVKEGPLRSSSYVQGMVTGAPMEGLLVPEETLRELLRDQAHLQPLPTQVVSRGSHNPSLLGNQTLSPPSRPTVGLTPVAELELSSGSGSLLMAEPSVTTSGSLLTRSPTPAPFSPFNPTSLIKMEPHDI
Outline: as §1

ELK4 = target: T9, ELK4 (Homo sapiens, UniProt P28324-2 1-405); conditions: protein: recombinant; tags: N-terminal GST; dsDNA, one strand shown
T9 sequence: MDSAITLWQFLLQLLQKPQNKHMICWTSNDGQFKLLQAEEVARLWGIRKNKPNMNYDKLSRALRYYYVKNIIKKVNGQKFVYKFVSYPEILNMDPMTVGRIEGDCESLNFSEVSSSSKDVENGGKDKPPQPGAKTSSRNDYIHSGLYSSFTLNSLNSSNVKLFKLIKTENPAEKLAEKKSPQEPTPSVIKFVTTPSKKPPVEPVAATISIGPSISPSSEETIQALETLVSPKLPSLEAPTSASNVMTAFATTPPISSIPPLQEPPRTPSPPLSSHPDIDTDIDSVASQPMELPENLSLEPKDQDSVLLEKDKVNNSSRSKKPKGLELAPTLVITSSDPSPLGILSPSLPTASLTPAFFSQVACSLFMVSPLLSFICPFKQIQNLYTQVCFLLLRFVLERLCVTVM
Outline: as §1

ETV2 = target: T10, ETV2 (Homo sapiens, UniProt O00321 1-342); conditions: protein: recombinant; tags: N-terminal GST; dsDNA, one strand shown
T10 sequence: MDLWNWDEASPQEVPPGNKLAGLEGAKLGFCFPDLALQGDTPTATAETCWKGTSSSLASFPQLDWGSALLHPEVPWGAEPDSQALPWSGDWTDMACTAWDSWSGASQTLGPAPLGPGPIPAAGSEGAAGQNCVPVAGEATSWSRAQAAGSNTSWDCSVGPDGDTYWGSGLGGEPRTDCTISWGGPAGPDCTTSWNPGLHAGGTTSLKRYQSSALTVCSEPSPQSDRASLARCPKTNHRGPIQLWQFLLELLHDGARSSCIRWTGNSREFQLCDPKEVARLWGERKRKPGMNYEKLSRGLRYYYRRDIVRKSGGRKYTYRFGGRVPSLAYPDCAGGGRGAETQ
Outline: as §1

ELF3 = target: T11, ELF3 (Homo sapiens, UniProt P78545 1-371); conditions: protein: recombinant; tags: N-terminal GST; dsDNA, one strand shown
T11 sequence: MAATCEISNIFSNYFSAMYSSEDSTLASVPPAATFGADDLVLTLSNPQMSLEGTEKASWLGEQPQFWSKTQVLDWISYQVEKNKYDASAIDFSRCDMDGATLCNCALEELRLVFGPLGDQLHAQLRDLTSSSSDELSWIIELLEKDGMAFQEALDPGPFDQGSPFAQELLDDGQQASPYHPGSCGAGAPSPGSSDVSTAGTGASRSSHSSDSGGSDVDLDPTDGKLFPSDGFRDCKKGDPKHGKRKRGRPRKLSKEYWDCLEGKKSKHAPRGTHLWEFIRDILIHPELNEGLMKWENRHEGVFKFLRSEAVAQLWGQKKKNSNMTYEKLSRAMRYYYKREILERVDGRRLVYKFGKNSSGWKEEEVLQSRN
Outline: as §1

CRX = CRX (Homo sapiens, UniProt O43186 1-299); conditions: protein: recombinant; tags: N-terminal GST; dsDNA, one strand shown
Sequence of CRX (O43186 whole entry): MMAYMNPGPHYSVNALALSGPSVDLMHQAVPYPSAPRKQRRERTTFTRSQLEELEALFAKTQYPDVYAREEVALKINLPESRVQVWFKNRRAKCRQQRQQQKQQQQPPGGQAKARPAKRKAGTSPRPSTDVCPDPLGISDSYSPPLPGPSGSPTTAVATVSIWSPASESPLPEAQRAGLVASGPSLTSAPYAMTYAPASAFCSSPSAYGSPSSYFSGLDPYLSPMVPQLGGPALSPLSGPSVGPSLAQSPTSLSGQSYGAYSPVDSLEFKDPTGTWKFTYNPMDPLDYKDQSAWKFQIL
Outline: as §1

ETV1 = ETV1 (Homo sapiens, UniProt P50549 1-477); conditions: protein: recombinant; tags: N-terminal GST; dsDNA, one strand shown
Sequence of ETV1 (P50549 whole entry): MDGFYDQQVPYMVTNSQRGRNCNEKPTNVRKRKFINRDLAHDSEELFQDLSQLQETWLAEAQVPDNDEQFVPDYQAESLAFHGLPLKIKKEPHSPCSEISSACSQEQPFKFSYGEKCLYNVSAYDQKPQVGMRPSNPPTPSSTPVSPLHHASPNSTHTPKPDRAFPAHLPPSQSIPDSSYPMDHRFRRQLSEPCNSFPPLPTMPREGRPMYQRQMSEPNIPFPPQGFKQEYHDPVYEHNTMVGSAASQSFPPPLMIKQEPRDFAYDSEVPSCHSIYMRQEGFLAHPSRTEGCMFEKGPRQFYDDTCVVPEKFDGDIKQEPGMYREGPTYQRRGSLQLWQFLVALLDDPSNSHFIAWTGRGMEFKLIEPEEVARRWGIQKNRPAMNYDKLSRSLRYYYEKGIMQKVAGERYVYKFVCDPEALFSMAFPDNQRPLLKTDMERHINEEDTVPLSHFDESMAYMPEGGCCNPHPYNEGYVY
Outline: as §1

For TTCAAT, which binding signal (FLI1) is on record?
Its binding signal is 1.33 fold enrichment (6-mer frequency, TF over GST control).

What about the binding signal (ELK1) of the same sequence?
Its binding signal is 1.42 fold enrichment (6-mer frequency, TF over GST control).

What about the binding signal (GABPA) of the same sequence?
The binding signal was 1.42 fold enrichment (6-mer frequency, TF over GST control).

And the binding signal (ERG)?
Its binding signal is 1.41 fold enrichment (6-mer frequency, TF over GST control).

What about the binding signal (ELF1) of the same sequence?
The binding signal was 1.37 fold enrichment (6-mer frequency, TF over GST control).

And the binding signal (EHF)?
The binding signal was 1.34 fold enrichment (6-mer frequency, TF over GST control).

And the binding signal (SPI1)?
Its binding signal is 1.38 fold enrichment (6-mer frequency, TF over GST control).

And the binding signal (SPIB)?
Its binding signal is 1.36 fold enrichment (6-mer frequency, TF over GST control).

And the binding signal (ELK3)?
Its binding signal is 1.26 fold enrichment (6-mer frequency, TF over GST control).

What about the binding signal (FEV) of the same sequence?
The binding signal was 1.31 fold enrichment (6-mer frequency, TF over GST control).

And the binding signal (ETV5)?
The binding signal was 1.32 fold enrichment (6-mer frequency, TF over GST control).

What about the binding signal (HSF1) of the same sequence?
The binding signal was 1.27 fold enrichment (6-mer frequency, TF over GST control).

What about the binding signal (SPIC) of the same sequence?
Its binding signal is 1.43 fold enrichment (6-mer frequency, TF over GST control).

And the binding signal (ELF4)?
The binding signal was 1.33 fold enrichment (6-mer frequency, TF over GST control).

What about the binding signal (ELK4) of the same sequence?
The binding signal was 1.42 fold enrichment (6-mer frequency, TF over GST control).

And the binding signal (ETV2)?
The binding signal was 1.43 fold enrichment (6-mer frequency, TF over GST control).

What about the binding signal (ELF3) of the same sequence?
The binding signal was 1.36 fold enrichment (6-mer frequency, TF over GST control).

And the binding signal (CRX)?
Its binding signal is 1.38 fold enrichment (6-mer frequency, TF over GST control).

What about the binding signal (ETV1) of the same sequence?
Its binding signal is 1.45 fold enrichment (6-mer frequency, TF over GST control).
